Records with an inconclusive call do not appear. Activity calls are given as the source filed them.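 How the source made its calls, unless noted: active means normalized viability below 100% at a tested concentration; inactive means the rest.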
Columns and labels:
[1] = growth inhibition of DIPG glioma cells, dose response, cell-based, SU-DIPG-XVII, MIPE5.0, CellTiter-Glo, qHTS (AID 1347060; cut-off not given, nearly all actives have AC50 up to about 26 µM;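 on AC50: cells exposed to compound for 48 hours before viability readout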); conditions: SU-DIPG-XVII viability, CellTiter-Glo ATP luminescence
[2] = growth inhibition of DIPG glioma cells, dose response, cell-based, SU-DIPG-XIII, MIPE4.0, CellTiter-Glo, qHTS (AID 1347061; cut-off not given, nearly all actives have AC50 up to about 37 µM;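 further: cells exposed to compound for 48 hours before readout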); conditions: SU-DIPG-XIII viability, CellTiter-Glo ATP luminescence
[3] = growth inhibition of DIPG glioma cells, dose response, cell-based, JHH-DIPG-1, MIPE4.0, CellTiter-Glo, qHTS (AID 1347062; cut-off not given, nearly all actives have AC50 up to about 27 µM;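 on AC50: cells exposed to compound for two days before readout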); conditions: JHH-DIPG-1 viability, CellTiter-Glo ATP luminescence
[4] = growth inhibition of DIPG glioma cells, dose response, cell-based, SU-DIPG-IV, MIPE4.0, CellTiter-Glo, qHTS (AID 1347063; cut-off not given, nearly all actives have AC50 up to about 30 µM;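 further: compound exposure lasted 48 hours before the viability readout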); conditions: SU-DIPG-IV viability, CellTiter-Glo ATP luminescence
[5] = growth inhibition of DIPG glioma cells, dose response, cell-based, SU-DIPG-XIII, MIPE5.0, CellTiter-Glo, qHTS (AID 1347064; cut-off not given, nearly all actives have AC50 up to about 23 µM;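 on AC50: cells exposed to compound for 48 hours before the viability read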); conditions: SU-DIPG-XIII viability, CellTiter-Glo ATP luminescence
[6] = viability loss in pontine glioma line – cell-based, SU-DIPG-XXV, MIPE5.0, CellTiter-Glo, qHTS, dose response (AID 1347065; cut-off not given, nearly all actives have AC50 up to about 26 µM;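 further: cells exposed to compound for 48 hours before ATP readout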); conditions: CellTiter-Glo ATP luminescence
[7] = SU-DIPG-VI glioma cell viability, MIPE4.0 library, CellTiter-Glo luminescence, qHTS (AID 1347066; cut-off not given, nearly all actives have AC50 up to about 30 µM;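 further: cells exposed to compound for 48 hours before readout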); conditions: CellTiter-Glo ATP luminescence
[8] = SU-DIPG-XXV glioma cell viability, MIPE5.0 library, qHTS (AID 1347068; cut-off not given, nearly all actives have IC50 up to about 30 µM;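 on IC50: cells exposed to compound for 48 hours before viability readout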)
[9] = sensitizers of A549 cells to miR-34 induction, primary screen, imaging, A549 dox-inducible miR-34, nuclei and caspase counts (AID 1347080;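 active means compounds whose cell count with miR-34 switched on is under 0.7 times the count with it off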); conditions: A549 miR-34 inducible, Hoechst nuclei count, 48 h
[10] = modifiers of HSF1 nuclear foci, imaging, Selleck Cancer Library (AID 1347162; in the data active means plate-normalised HSF1 focus index below about 0.46); conditions: human cells, at 10 µM; SSMD: measured here: HSF1 foci SSMD mean; cell count: measured here: cell number; plate-normalised HSF1 focus index: stronger effect = lower value
[11] = survival rescue of mitochondrial mutant cells in low glucose, primary screen, MELAS cybrids, Rieske KO mouse fibroblasts, CellTiter-Glo (AID 1508586;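 active means mean z-score across replicates of 1.96 or higher in either the MELAS or the Rieske mutant cell line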;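 further: z relative to plate mean and SD of compound and empty wells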)
[12] = ovarian cancer cell viability with rucaparib, profiling panel, oncology-focused library, rucaparib conditional (AID 1508598); conditions: patient-derived ovarian cancer cells, CellTiter-Glo viability, 144 h, stronger effect = lower value
[13] = JHH-DIPG-1 glioma cell viability, MIPE5.0 library, CellTiter-Glo luminescence, qHTS (AID 1347067; cut-off not given, nearly all actives have AC50 up to about 26 µM;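 further: cells exposed to compound for 48 hours before readout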); conditions: JHH-DIPG-1 glioma viability, CellTiter-Glo ATP luminescence
[14] = stronger effect = lower value, cell number ratio, induced over uninduced
[15] = measured here: relative caspase fold change +Dox/-Dox
[16] = measured here: total cells with miR-34 induction, stronger effect = lower value
[17] = measured here: total cells without miR-34 induction
[18] = MELAS cybrid survival, CellTiter-Glo 48 h, stronger effect = higher value
[19] = Rieske KO mouse fibroblast survival, CellTiter-Glo 72 h

CCOc1ccn(-c2ccc(F)cc2)c(=O)c1C(=O)Nc1ccc(Oc2ccnc(N)c2Cl)c(F)c1
4210: cell count [9, 17]
2.9: SSMD [10]
7130: cell count [10]
5080: cell count [9, 16]
0.507: fold change [9, 15]
-0.0407: z-score [11, 19]
active: AC50 [4] 18700 nM | AC50 [6] 11800 nM | viability ([12]; at 0.00122 µM, OCI-P5x cells, with rucaparib 20 µM, 100% = cells with rucaparib alone) 99.9% | viability ([12]; at 0.313 µM, OCI-P5x cells, with rucaparib 20 µM, 100% = cells with rucaparib alone) 91.8% | viability ([12]; at 1.25 µM, OCI-P5x cells, with rucaparib 20 µM, 100% = cells with rucaparib alone) 88.6% | viability ([12]; at 1.25 µM, OCI-P5x cells, without rucaparib) 97.3% | viability ([12]; at 5 µM, OCI-P5x cells, with rucaparib 20 µM, 100% = cells with rucaparib alone) 65.2% | viability ([12]; at 5 µM, OCI-P5x cells, without rucaparib) 96.2%
inactive: outcome [1] | outcome [2] | outcome [3] | outcome [5] | outcome [7] | outcome [8] | fold change [9, 14] 1.21 | plate-normalised HSF1 focus index [10] 1.11 | z-score [11, 18] -0.348 | viability ([12]; at 0.000305 µM, OCI-C5x cells, with rucaparib 10 µM, 100% = cells with rucaparib alone) 118% | viability ([12]; at 0.000305 µM, OCI-C5x cells, without rucaparib) 124% | viability ([12]; at 0.000305 µM, OCI-P5x cells, with rucaparib 20 µM, 100% = cells with rucaparib alone) 109% | viability ([12]; at 0.000305 µM, OCI-P5x cells, without rucaparib) 129% | viability ([12]; at 0.00122 µM, OCI-C5x cells, with rucaparib 10 µM, 100% = cells with rucaparib alone) 125% | viability ([12]; at 0.00122 µM, OCI-C5x cells, without rucaparib) 134% | viability ([12]; at 0.00122 µM, OCI-P5x cells, without rucaparib) 120% | viability ([12]; at 0.00488 µM, OCI-C5x cells, with rucaparib 10 µM, 100% = cells with rucaparib alone) 113% | viability ([12]; at 0.00488 µM, OCI-C5x cells, without rucaparib) 120% | viability ([12]; at 0.00488 µM, OCI-P5x cells, with rucaparib 20 µM, 100% = cells with rucaparib alone) 103% | viability ([12]; at 0.00488 µM, OCI-P5x cells, without rucaparib) 117% | viability ([12]; at 0.0195 µM, OCI-C5x cells, with rucaparib 10 µM, 100% = cells with rucaparib alone) 116% | viability ([12]; at 0.0195 µM, OCI-C5x cells, without rucaparib) 118% | viability ([12]; at 0.0195 µM, OCI-P5x cells, with rucaparib 20 µM, 100% = cells with rucaparib alone) 101% | viability ([12]; at 0.0195 µM, OCI-P5x cells, without rucaparib) 114% | viability ([12]; at 0.0781 µM, OCI-C5x cells, with rucaparib 10 µM, 100% = cells with rucaparib alone) 110% | viability ([12]; at 0.0781 µM, OCI-C5x cells, without rucaparib) 138% | viability ([12]; at 0.0781 µM, OCI-P5x cells, with rucaparib 20 µM, 100% = cells with rucaparib alone) 107% | viability ([12]; at 0.0781 µM, OCI-P5x cells, without rucaparib) 116% | viability ([12]; at 0.313 µM, OCI-C5x cells, with rucaparib 10 µM, 100% = cells with rucaparib alone) 129% | viability ([12]; at 0.313 µM, OCI-C5x cells, without rucaparib) 128% | viability ([12]; at 0.313 µM, OCI-P5x cells, without rucaparib) 106% | viability ([12]; at 1.25 µM, OCI-C5x cells, with rucaparib 10 µM, 100% = cells with rucaparib alone) 135% | viability ([12]; at 1.25 µM, OCI-C5x cells, without rucaparib) 120% | viability ([12]; at 5 µM, OCI-C5x cells, with rucaparib 10 µM, 100% = cells with rucaparib alone) 133% | viability ([12]; at 5 µM, OCI-C5x cells, without rucaparib) 135%

O=C(c1cncc(Br)c1)N1CCC(N2CCCC2)CC1
inactive: outcome [1] | outcome [2] | outcome [3] | outcome [4] | outcome [5] | outcome [6] | outcome [8] | fold change [9, 14] 0.889 | z-score [11, 18] -0.503
active: AC50 [13] 13200 nM
-0.908: z-score [11, 19]
0.588: fold change [9, 15]
8800: cell count [9, 17]
7820: cell count [9, 16]

CN[C@@H]1C[C@H]2O[C@@](C)([C@@H]1OC)n1c3ccccc3c3c4c(c5c6ccccc6n2c5c31)C(=O)N[C@H]4O
active: AC50 [1] 135 nM | AC50 [2] 590 nM | AC50 [3] 187 nM | AC50 [4] 1320 nM | AC50 [5] 85.5 nM | AC50 [6] 30.3 nM | AC50 [7] 296 nM | AC50 [13] 38.2 nM | IC50 [8] 605 nM

COc1ccnc2[nH]cc(C(=O)C(=O)N3CCN(C(=O)c4ccccc4)C[C@H]3C)c12
inactive: outcome [1] | outcome [2] | outcome [3] | outcome [4] | outcome [5] | outcome [6] | outcome [13] | outcome [8]

CN(C)C(N)=NC(=N)N
inactive: outcome [1] | outcome [2] | outcome [3] | outcome [4] | outcome [5] | outcome [6] | outcome [7] | outcome [8]

O=C(NOCC(O)CO)c1cc(Br)c(F)c(F)c1Nc1ccc(I)cc1F (configuration not stated)
active: AC50 [1] 2090 nM | AC50 [2] 2640 nM | AC50 [3] 16600 nM | AC50 [4] 20900 nM | AC50 [5] 1480 nM | AC50 [6] 3720 nM | AC50 [13] 468 nM
3720: cell count [9, 17]
-0.494: z-score [11, 19]
inactive: outcome [7] | fold change [9, 14] 1.01 | z-score [11, 18] -0.561
3740: cell count [9, 16]
1.08: fold change [9, 15]

Reference: PubChem BioAssay
